Assay in all cases: DAPPL (digital affinity profiling via proximity ligation, sequencing); 10 mM Tris-HCl pH 7.5, 50 mM NaCl, 1 mM DTT, 4% glycerol, room temperature, 30 min; GST-TFs on glutathione beads, 16-mer random dsDNA library, 0.1% formaldehyde crosslink after washing; high values mean tight binding
Holding throughout (details): protein: recombinant; tags: N-terminal GST; dsDNA, one strand shown

The target in assay [1] is T1, ERF (Homo sapiens, UniProt P50548 1-548).
T1 sequence: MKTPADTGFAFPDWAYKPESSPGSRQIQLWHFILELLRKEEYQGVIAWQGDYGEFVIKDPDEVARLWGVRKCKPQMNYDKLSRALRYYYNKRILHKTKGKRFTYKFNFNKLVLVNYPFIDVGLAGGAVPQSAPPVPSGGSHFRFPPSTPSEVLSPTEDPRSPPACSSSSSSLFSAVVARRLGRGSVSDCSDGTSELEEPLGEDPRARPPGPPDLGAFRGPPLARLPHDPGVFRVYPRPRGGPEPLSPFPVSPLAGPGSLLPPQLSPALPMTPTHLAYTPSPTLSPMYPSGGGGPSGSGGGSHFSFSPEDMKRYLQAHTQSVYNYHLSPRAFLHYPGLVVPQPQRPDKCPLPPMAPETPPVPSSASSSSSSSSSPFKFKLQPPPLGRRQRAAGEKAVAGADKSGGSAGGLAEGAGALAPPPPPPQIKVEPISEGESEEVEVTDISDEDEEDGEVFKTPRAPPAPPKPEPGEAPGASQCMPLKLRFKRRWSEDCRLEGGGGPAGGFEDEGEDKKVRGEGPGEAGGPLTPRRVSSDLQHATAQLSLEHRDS
An outline of the steps: (§1)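 Human transcription factors fused to GST were expressed in yeast, captured on glutathione beads, given DNA barcodes and pooled with a GST-only negative control. Pools were incubated with 200 nmole of a 16-mer random double-stranded DNA library in Tris/NaCl/DTT/glycerol buffer at room temperature for 30 min. They were then washed, crosslinked with 0.1% formaldehyde, proximity-ligated (BsaI/T4 ligase, 1 h, 37 °C), PCR-amplified and sequenced on an Illumina NextSeq500. Binding signal is each 6-mer's read frequency for a factor divided by its frequency for the GST control.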

The target of assay [2] is T2, ETV3L (Homo sapiens, UniProt Q6ZN32 1-361).
T2 sequence: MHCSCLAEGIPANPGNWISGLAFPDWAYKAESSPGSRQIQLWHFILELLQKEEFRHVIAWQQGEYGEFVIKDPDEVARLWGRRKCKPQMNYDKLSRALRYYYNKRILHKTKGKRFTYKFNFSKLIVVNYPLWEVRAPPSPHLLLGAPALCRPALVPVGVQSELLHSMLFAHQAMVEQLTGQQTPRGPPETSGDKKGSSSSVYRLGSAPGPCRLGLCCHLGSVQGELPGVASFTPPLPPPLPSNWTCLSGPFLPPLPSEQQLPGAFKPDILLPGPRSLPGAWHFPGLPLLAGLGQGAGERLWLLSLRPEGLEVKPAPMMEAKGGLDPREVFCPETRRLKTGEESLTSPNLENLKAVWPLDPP
The essentials: as §1

Assay [3] concerns the target T3, ETS2 (Homo sapiens, UniProt P15036 1-469).
T3 sequence: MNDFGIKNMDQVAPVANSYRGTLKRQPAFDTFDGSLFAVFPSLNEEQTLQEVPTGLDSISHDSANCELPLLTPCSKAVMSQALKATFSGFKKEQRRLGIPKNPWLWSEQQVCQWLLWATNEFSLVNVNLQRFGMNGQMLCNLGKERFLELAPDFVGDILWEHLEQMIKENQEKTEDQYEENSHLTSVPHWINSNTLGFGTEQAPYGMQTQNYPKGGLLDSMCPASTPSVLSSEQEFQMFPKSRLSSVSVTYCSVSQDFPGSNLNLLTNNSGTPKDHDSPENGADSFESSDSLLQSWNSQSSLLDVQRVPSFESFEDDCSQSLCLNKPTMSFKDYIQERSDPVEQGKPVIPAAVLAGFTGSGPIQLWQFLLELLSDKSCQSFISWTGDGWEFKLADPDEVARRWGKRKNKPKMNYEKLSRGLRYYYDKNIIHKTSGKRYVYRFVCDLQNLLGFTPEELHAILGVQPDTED
The essentials:
as §1

The target of assay [4] is T4, SPDEF (Homo sapiens, UniProt O95238 1-335).
T4 sequence: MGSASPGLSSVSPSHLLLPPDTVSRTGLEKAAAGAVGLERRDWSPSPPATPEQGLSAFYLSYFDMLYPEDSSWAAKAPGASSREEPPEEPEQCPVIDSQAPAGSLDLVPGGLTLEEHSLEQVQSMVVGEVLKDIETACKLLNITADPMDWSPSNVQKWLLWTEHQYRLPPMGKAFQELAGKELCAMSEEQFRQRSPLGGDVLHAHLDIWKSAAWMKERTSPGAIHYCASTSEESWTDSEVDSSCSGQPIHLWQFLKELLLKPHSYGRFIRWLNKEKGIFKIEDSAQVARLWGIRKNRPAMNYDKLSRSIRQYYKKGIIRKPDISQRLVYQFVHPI
An outline of the steps:
as §1

The target of assay [5] is T5, ETV7 (Homo sapiens, UniProt Q9Y603 1-341).
T5 sequence: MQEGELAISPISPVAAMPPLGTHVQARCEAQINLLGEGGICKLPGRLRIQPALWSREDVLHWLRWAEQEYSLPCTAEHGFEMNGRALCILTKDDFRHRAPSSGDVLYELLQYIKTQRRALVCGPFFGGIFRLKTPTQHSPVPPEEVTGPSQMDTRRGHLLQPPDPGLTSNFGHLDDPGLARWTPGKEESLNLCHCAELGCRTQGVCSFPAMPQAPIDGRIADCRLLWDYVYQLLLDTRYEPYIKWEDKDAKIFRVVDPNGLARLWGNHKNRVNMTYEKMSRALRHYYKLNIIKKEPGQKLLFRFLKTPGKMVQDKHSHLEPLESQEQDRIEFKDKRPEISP
An outline of the steps:
as §1

Assay [6] concerns the target T6, ELF5 (Homo sapiens, UniProt Q9UKW6-2 1-255).
T6 sequence: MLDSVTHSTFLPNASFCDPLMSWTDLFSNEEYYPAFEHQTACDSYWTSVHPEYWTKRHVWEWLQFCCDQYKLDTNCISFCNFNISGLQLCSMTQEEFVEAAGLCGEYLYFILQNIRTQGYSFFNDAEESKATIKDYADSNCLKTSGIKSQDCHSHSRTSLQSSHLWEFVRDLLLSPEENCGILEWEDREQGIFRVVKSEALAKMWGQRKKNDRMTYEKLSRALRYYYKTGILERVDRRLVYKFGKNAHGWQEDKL
An outline of the steps:
as §1

Assay [7] has as its target T7, ETV3 (Homo sapiens, UniProt P41162-2 1-143).
T7 sequence: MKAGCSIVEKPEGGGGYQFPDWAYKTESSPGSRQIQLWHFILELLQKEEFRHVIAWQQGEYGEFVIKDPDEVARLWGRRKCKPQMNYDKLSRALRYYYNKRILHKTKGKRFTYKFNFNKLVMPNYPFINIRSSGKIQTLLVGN
The essentials:
as §1

Assay [8] addresses ETV6 (Homo sapiens, UniProt P41212 1-452). An outline of the steps:
as §1

Chain of ETV6 (P41212 whole entry): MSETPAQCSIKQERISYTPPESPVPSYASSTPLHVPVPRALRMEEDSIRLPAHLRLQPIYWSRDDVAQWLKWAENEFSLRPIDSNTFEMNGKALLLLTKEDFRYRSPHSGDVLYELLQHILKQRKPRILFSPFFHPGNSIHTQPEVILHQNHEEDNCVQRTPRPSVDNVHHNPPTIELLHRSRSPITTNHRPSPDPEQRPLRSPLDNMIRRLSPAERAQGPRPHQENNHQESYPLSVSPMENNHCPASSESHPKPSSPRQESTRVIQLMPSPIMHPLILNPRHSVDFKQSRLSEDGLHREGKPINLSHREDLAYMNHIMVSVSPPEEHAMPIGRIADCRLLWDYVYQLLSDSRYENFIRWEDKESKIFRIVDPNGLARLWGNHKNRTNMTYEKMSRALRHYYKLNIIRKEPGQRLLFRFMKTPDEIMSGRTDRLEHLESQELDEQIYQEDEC

In the case of GGCCTA, the binding signal in assay [1] is 1.19 fold enrichment (6-mer frequency, TF over GST control); in assay [2], 1.15 fold enrichment (6-mer frequency, TF over GST control); in assay [3], 1.19 fold enrichment (6-mer frequency, TF over GST control); in assay [4], 1.29 fold enrichment (6-mer frequency, TF over GST control); in assay [5], 1.26 fold enrichment (6-mer frequency, TF over GST control); in assay [6] it was 1.13 fold enrichment (6-mer frequency, TF over GST control). The binding signal in assay [7] is 1.3 fold enrichment (6-mer frequency, TF over GST control); in assay [8], 1.17 fold enrichment (6-mer frequency, TF over GST control).

TTGCTG: the binding signal in assay [1] was 1.28 fold enrichment (6-mer frequency, TF over GST control); in assay [2], 1.26 fold enrichment (6-mer frequency, TF over GST control); in assay [3] it was 1.21 fold enrichment (6-mer frequency, TF over GST control); in assay [4], 1.18 fold enrichment (6-mer frequency, TF over GST control); in assay [5], 1.37 fold enrichment (6-mer frequency, TF over GST control); in assay [6] it was 1.14 fold enrichment (6-mer frequency, TF over GST control). Moreover, the binding signal in assay [7] is 1.23 fold enrichment (6-mer frequency, TF over GST control); in assay [8], 1.13 fold enrichment (6-mer frequency, TF over GST control).

CATTAC: the binding signal in assay [1] was 1.09 fold enrichment (6-mer frequency, TF over GST control); in assay [2] it was 1.14 fold enrichment (6-mer frequency, TF over GST control); in assay [3] it was 1.23 fold enrichment (6-mer frequency, TF over GST control); in assay [4], 1.14 fold enrichment (6-mer frequency, TF over GST control); in assay [5], 1.03 fold enrichment (6-mer frequency, TF over GST control); in assay [6], 1.1 fold enrichment (6-mer frequency, TF over GST control). The binding signal in assay [7] was 1.13 fold enrichment (6-mer frequency, TF over GST control); in assay [8] it was 1.11 fold enrichment (6-mer frequency, TF over GST control).

As for CATCCG, the binding signal in assay [1] is 1.86 fold enrichment (6-mer frequency, TF over GST control); in assay [2], 2.11 fold enrichment (6-mer frequency, TF over GST control); in assay [3], 2.16 fold enrichment (6-mer frequency, TF over GST control); in assay [4], 3.63 fold enrichment (6-mer frequency, TF over GST control); in assay [5], 1.96 fold enrichment (6-mer frequency, TF over GST control); in assay [6], 2.53 fold enrichment (6-mer frequency, TF over GST control). Further, the binding signal is 2.43 fold enrichment (6-mer frequency, TF over GST control) in assay [7] and 2.03 fold enrichment (6-mer frequency, TF over GST control) in assay [8].

In the case of GGACAT, the binding signal in assay [1] is 1.12 fold enrichment (6-mer frequency, TF over GST control); in assay [2], 1.13 fold enrichment (6-mer frequency, TF over GST control); in assay [3], 1.18 fold enrichment (6-mer frequency, TF over GST control); in assay [4], 1.43 fold enrichment (6-mer frequency, TF over GST control); in assay [5], 1.23 fold enrichment (6-mer frequency, TF over GST control); in assay [6] it was 1.24 fold enrichment (6-mer frequency, TF over GST control). Also, the binding signal in assay [7] was 1.23 fold enrichment (6-mer frequency, TF over GST control); in assay [8], 1.18 fold enrichment (6-mer frequency, TF over GST control).

Turning to CAATTG, the binding signal in assay [1] is 1.29 fold enrichment (6-mer frequency, TF over GST control); in assay [2], 1.2 fold enrichment (6-mer frequency, TF over GST control); in assay [3] it was 1.26 fold enrichment (6-mer frequency, TF over GST control); in assay [4], 1.12 fold enrichment (6-mer frequency, TF over GST control); in assay [5], 1.32 fold enrichment (6-mer frequency, TF over GST control); in assay [6] it was 1.21 fold enrichment (6-mer frequency, TF over GST control). Moreover, the binding signal in assay [7] is 1.2 fold enrichment (6-mer frequency, TF over GST control); in assay [8], 1.23 fold enrichment (6-mer frequency, TF over GST control).

For the sequence CACCGA, the binding signal was 1.05 fold enrichment (6-mer frequency, TF over GST control) in assay [1]; 1.02 fold enrichment (6-mer frequency, TF over GST control) in assay [2]; 1.12 fold enrichment (6-mer frequency, TF over GST control) in assay [3]; 1.04 fold enrichment (6-mer frequency, TF over GST control) in assay [4]; 1.11 fold enrichment (6-mer frequency, TF over GST control) in assay [5]; 1.04 fold enrichment (6-mer frequency, TF over GST control) in assay [6]. Moreover, the binding signal in assay [7] is 1.01 fold enrichment (6-mer frequency, TF over GST control); in assay [8] it was 1.03 fold enrichment (6-mer frequency, TF over GST control).

ACTGTT: the binding signal is 1.19 fold enrichment (6-mer frequency, TF over GST control) in assay [1]; 1.09 fold enrichment (6-mer frequency, TF over GST control) in assay [2]; 1.13 fold enrichment (6-mer frequency, TF over GST control) in assay [3]; 1.04 fold enrichment (6-mer frequency, TF over GST control) in assay [4]; 1.01 fold enrichment (6-mer frequency, TF over GST control) in assay [5]; 1.22 fold enrichment (6-mer frequency, TF over GST control) in assay [6]. For the same sequence, the binding signal was 1.2 fold enrichment (6-mer frequency, TF over GST control) in assay [7] and 1.2 fold enrichment (6-mer frequency, TF over GST control) in assay [8].
